# Data taken from PubChem BioAssay AID453 (PCMD, 2006).
# The campaign covered roughly 63,000 compounds. About 75 (0.1%) were called active. This is one part of a sample in which actives are shown more often than they occur. Rule as the data show it: active = inhibition above about 21%; inactive = the rest.
# Target: Cathepsin B (Homo sapiens) (UniProt P07858)
# Experiment: human cathepsin B inhibitors, primary screen, biochemical, fluorogenic substrate (AID 453);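 also: 0% = enzyme with no compound and 100% = no enzyme blank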
# Settings: purified cathepsin B, fluorescence, active compounds read high,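 tested at 10 µM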
row,SMILES,inhibition
1,O=c1[nH]c(=O)n(Cc2ccco2)c2c1C(C(F)(F)F)(C(F)(F)F)N=C(c1ccco1)N2,3.15% (inactive)
2,O=C1c2cccc3cccc(c23)N1CN1CCN(c2ccccn2)CC1,2.14% (inactive)
3,CCOC(=O)C1CCCN(C(=O)C2CCN(c3nnc(-n4cccc4)s3)CC2)C1 (stereo unspecified),5.94% (inactive)
4,COc1cc(C2C(C(=O)c3sc(C)nc3C)=C(O)C(=O)N2CCN(C)C)cc(OC)c1OC (stereo unspecified),4.44% (inactive)
5,CCCSC1=C(C#N)C(c2ccccc2C)C(C(=O)OC)C(=O)N1 (stereo unspecified),-3.07% (inactive)
6,Cc1ccc(NC(=O)C2CCCN(S(=O)(=O)c3c(C)noc3C)C2)c(C)c1 (stereo unspecified),-0.58% (inactive)
7,CSc1nsc(SC)c1NC(=O)OC1CCCCC1,2.76% (inactive)
8,CCOC(=O)N1CCC(NC(=O)CCc2cn(C)c3ccccc23)CC1,-2.17% (inactive)
9,Cc1ccc2nc(NC(=O)C3CCN(S(=O)(=O)c4ccc5c(c4)oc(=O)n5C)CC3)sc2c1,4.26% (inactive)
10,Fc1ccc(Br)cc1/C=N/n1cnnc1,3.66% (inactive)
11,N#CCCN(CCC#N)c1nnc(-c2ccccc2)s1,1.65% (inactive)
12,O=C(OCC(O)C(O)COC(=O)c1ccccc1)c1ccccc1 (stereo unspecified),0.46% (inactive)
13,C=CCOc1ccc(/C=N/n2cncn2)cc1OC,1.3% (inactive)
14,Cc1ccc(C(=O)NCC(=O)O)cc1S(=O)(=O)N1CCCCC1,6.73% (inactive)
15,Cc1cc2cc(CN(Cc3cccs3)Cc3nnnn3CC3CCCO3)c(=O)[nH]c2cc1C (stereo unspecified),4.13% (inactive)
16,Cc1ccc2c(c1)N(CC(=O)N1CCCc3ccccc31)C(=O)C(C)O2 (stereo unspecified),3.31% (inactive)
17,CCn1c(COc2ccccc2)nnc1SCC(=O)Nc1ccc2c(c1)OCCO2,1.14% (inactive)
18,O=C(CN1CCN(c2ncc(C(F)(F)F)cc2Cl)CC1)Nc1ccc2c(c1)OCO2,10.7% (inactive)
19,CC(=O)C1=C(O)C(=O)N(c2ccc(S(N)(=O)=O)cc2)C1c1ccccc1F (stereo unspecified),-1.52% (inactive)
20,CN1CCN(c2nc3c(c(=O)[nH]c(=O)n3C)n2Cc2cccc3ccccc23)CC1,5.25% (inactive)
21,CC(C)C(=O)N1CCN(c2nc(-c3ccccc3)c3c(c2C#N)CC(C)(C)OC3)CC1,1.01% (inactive)

row,SMILES,inhibition
1,CC1COC2C(O1)N(S(C)(=O)=O)CCN2S(C)(=O)=O (stereo unspecified),3.14% (inactive)
2,COC(=O)Nc1nc2ccc(Sc3ccccc3)cc2[nH]1,4.96% (inactive)
3,COc1ccc(-c2nnc(SCC(=O)c3ccco3)n2-c2ccccc2)cc1,0.87% (inactive)
4,Cc1cc(=O)oc(C)c1C(=O)NC1CC(C)(C)NC(C)(C)C1,5.11% (inactive)
5,CCOc1ccc(/C(O)=C2/C(=O)C(=O)N(Cc3cccnc3)C2c2ccc(N(C)C)cc2)c(C)c1 (stereo unspecified),1.4% (inactive)
6,C=CCn1c(C2CC(=O)N(c3ccc(C)cc3)C2)nc2ccccc21 (stereo unspecified),-1.25% (inactive)
7,Cc1ccc(CC2CC(=O)N(c3ccc4c(c3)OCCO4)C2=O)cc1 (stereo unspecified),3.98% (inactive)
8,COc1ccc(CCN2C(=O)c3[nH]nc(-c4ccccc4O)c3C2c2ccc(C)cc2)cc1OC (stereo unspecified),-1.75% (inactive)
9,CCOc1cccc(-c2nn3c(-c4ccccn4)nnc3s2)c1,0.42% (inactive)
10,CCOc1ccc(NC(=O)CCC(=O)n2nc(C)cc2C)cc1,8.67% (inactive)
11,COc1c(O)cccc1-c1nnn(CCC(=O)OCC(=O)c2ccccc2)n1,0.08% (inactive)
12,COc1ccc(NC2CC(=O)N(C)C2=O)cc1 (stereo unspecified),-3.47% (inactive)
13,Cc1ccccc1C(OCC(O)CN1CCCCC1CCO)c1ccccc1 (stereo unspecified),2.98% (inactive)
14,C=CCn1c(COc2cccc3cccnc23)nnc1SCC(=O)OC,6.46% (inactive)
15,CC1CSc2nnc(CCc3ccccc3)n21 (stereo unspecified),-1.7% (inactive)
16,CCOC(=O)[C@H]1CCC[C@@H](NS(=O)(=O)c2ccc(NC(C)=O)cc2)C1,1.14% (inactive)
17,N#Cc1ccccc1-n1c(N)c(C(=O)N2CCCC2)sc1=S,4.81% (inactive)
18,CCCCOC(=O)c1[nH]c(C)c(C(=O)OC)c1C,4.33% (inactive)
19,Cc1ccccc1-c1ccc(Nc2ccc(C(=O)N3CCOCC3)cc2)nn1,6.18% (inactive)
20,CCc1nc(Nc2ccc3nccnc3c2)c2oc3ccccc3c2n1,-2.31% (inactive)
21,COCCN(C(=O)CCC(=O)Nc1ccccn1)C(C(=O)NCCC(C)C)c1ccc(OC)cc1 (stereo unspecified),-1.72% (inactive)

row,SMILES,inhibition
1,CCCCN=C(N)/C(C(=O)OCC)=C(\O)c1ccc(OC)cc1,-2.85% (inactive)
2,Cc1ccsc1CNn1cnnc1SCc1ccccc1F,2.13% (inactive)
3,COCc1cc(C)nc(Nc2cc(C)ccc2C)c1C#N,4.86% (inactive)
4,CC(Sc1nncs1)C(=O)NCc1ccc2c(c1)OCO2 (stereo unspecified),-5.21% (inactive)
5,Nc1nonc1-c1noc(-c2ccc(Br)o2)n1,25% (active)
6,COc1ccc(Cc2nnnn2CC(=O)O)cc1,-2.08% (inactive)
7,CC(C)Oc1ccc(C(=O)Nc2cc(=O)n(C)c(=O)n2C)cc1,-1.53% (inactive)
8,O=C(CN(CC1CCCO1)C(=O)CNS(=O)(=O)c1ccccc1)NCc1ccccc1 (stereo unspecified),6.19% (inactive)
9,COCCCN1C(=O)C(=O)/C(=C(/O)c2ccc3c(c2)CC(C)O3)C1c1cccnc1 (stereo unspecified),0.25% (inactive)
10,COc1ccc(CCNC(=O)CSc2nnc(CNC(=O)c3cccs3)o2)cc1OC,1.4% (inactive)
11,CCOC(=O)CCc1c(C)c2ccc(OCc3nn[nH]n3)c(C)c2oc1=O,1.69% (inactive)
12,CCCc1nc2c3cnn(-c4cccc(Cl)c4)c3ncn2n1,-2.64% (inactive)
13,COCCn1c(-c2ccc(OC)c(OC)c2)nc2ccccc21,4.56% (inactive)
14,Cc1nonc1NC(=O)c1ccccc1Br,-1.31% (inactive)
15,Cc1ccc(NC(=O)NCC(c2cccnc2)N2CCOCC2)cc1 (stereo unspecified),-2.73% (inactive)
16,CCn1c(CSc2nncn2-c2ccc(OC)cc2)nc2cc(S(=O)(=O)N(C)C)ccc21,5.16% (inactive)
17,O=C(CSc1nnnn1C1CCCC1)Nc1ccc2c(c1)OCCO2,-2.88% (inactive)
18,CC(NC(=O)CN1CCN(Cc2ccc(Cl)cc2)C1=O)c1ccc2c(c1)OCCO2 (stereo unspecified),0.3% (inactive)
19,COc1cc(C2C(C(=O)c3ccc(C)o3)=C(O)C(=O)N2CCc2ccccc2)ccc1O (stereo unspecified),4.77% (inactive)
